{
  "source": "PubChem BioAssay (NCATS)",
  "note": "Values joined by “and” are separate entries in the source; they are usually repeats but may differ in a detail not shown here. Identical values can stand only once. Records with an inconclusive call do not appear. Active and inactive are the calls of the source. Calls come from the whole dose curve. Square brackets hold non-standard residues; d marks the D form. Peptide text beside a SMILES is read from it. * marks the point of attachment. Nva = CCC[C@H](N)C(=O)O; Cbz = O=C(OCc1ccccc1)*",
  "data": [
    {"assay": "Primary qHTS to identify inhibitors of SARS-CoV-2 cell entry (AID 1645846); note: nearly all actives have a fitted effect of over 45% in size; note: potency is the fitted concentration of half-maximal effect", "settings": "SARS-CoV-2 pseudovirus cell entry assay, luminescence; activity change, negative = inhibition: at 57.1 µM (top of the series) unless noted; series mostly up to 57.1 µM", "procedure,_shortened": "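HEK293 cells stably expressing human ACE2, pre-treated 1 h with compound, then infected with MLV particles pseudotyped with Wuhan-Hu-1 spike (C-terminal 19-aa truncation). Luciferase luminescence after 48 h at 37 °C, normalised to spike PP and bald PP.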", "values": [
      {"smiles": "COc1cc(C[C@@H](CO)[C@H](CO)Cc2ccc(O)c(OC)c2)ccc1O", "outcome": "inactive"},
      {"smiles": "CCC[C@@H](C=O)NC(=O)[C@H](CC(C)C)NC(=O)[C@H](CC(C)C)NC(=O)OCc1ccccc1", "note": "(Cbz-Leu-Leu-[Nva]-aldehyde)", "Potency": "891 nM (active)"},
      {"smiles": "CC(C)n1cnc2c(NCCCCCCNC(=O)OC(C)(C)C)nc(NCCO)nc21", "Potency": "28200 nM (active)"},
      {"smiles": "NC(=O)c1noc([C@H](CCCC2CCCCC2)CC(=O)NO)n1", "activity change, negative = inhibition": "-13.6%"},
      {"smiles": "N#Cc1cc(NC(=O)Nc2nnc(-c3ccncc3)s2)ccc1-c1cn[nH]c1", "outcome": "inactive"},
      {"smiles": "COc1cc(NC(=O)c2ccc(-c3ccc(Cl)cc3)o2)cc(OC)c1", "activity change, negative = inhibition": "-4.11%"},
      {"smiles": "Cc1c(CCOc2ccc(C(=O)O)cc2)c2cc(Cl)ccc2n1C(c1ccccc1)c1ccccc1", "activity change, negative = inhibition": "-34.5%"},
      {"smiles": "COc1ccc(-c2oc3c(CC=C(C)C)c(O)cc(O)c3c(=O)c2O)cc1", "activity change, negative = inhibition": "-9.03%"},
      {"smiles": "CCS(=O)(=O)Nc1ccc2[nH]c(O)c(C(=Nc3ccc(CN4CCCCC4)cc3)c3ccccc3)c2c1", "Potency": "2820 nM (active)"},
      {"smiles": "CCCCOc1c(C(=O)c2c(F)cc(C)cc2F)cnc2n[nH]cc12", "Potency": "1120 nM (active)"},
      {"smiles": "Nc1nc(OCc2ccccc2)c2[nH]cnc2n1", "outcome": "inactive"},
      {"smiles": "NC[C@H]1O[C@H](O[C@@H]2[C@@H](O)[C@@H](O[C@H]3O[C@H](CO)[C@@H](O)[C@H](N)[C@@H]3O)[C@H](N)C[C@@H]2N)[C@H](O)[C@@H](O)[C@H]1O", "activity change, negative = inhibition": "-26.9%"},
      {"smiles": "COc1cccc2c1C(=O)c1c(O)c3c(c(O)c1C2=O)C[C@@](O)(C(=O)CO)C[C@@H]3O[C@H]1C[C@H](N)[C@H](OC2CCCCO2)[C@H](C)O1", "note": "(some centres undefined)", "activity change, negative = inhibition": "-97.2% and -91.8%"},
      {"smiles": "CS(=O)(=O)c1ccc(C2=C(c3ccccc3)C(=O)OC2)cc1", "activity change, negative = inhibition": "-28.2% and -25.4%"}
    ]}
  ]
}
